Assay results published in PubChem BioAssay (NCI).
Compounds without any hit were thinned out: in the full panel of roughly 83,000, 20% have a hit.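 Single-dose data. Exposure time 48 hours. Values below 10 considered active.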 Unmarked numbers belong to inactive results. Activity calls are given as the source filed them.

Columns and labels:
Assay in all cases: NCI-60 one-dose screen, 48 h (100 = growth as untreated, 0 = no growth, -100 = all killed)
[1] = tested on: HCT-15 colon; conditions: 10 µM unless noted
[2] = tested on: HT29 colon; conditions: 10 µM unless noted
[3] = tested on: SNB-75 CNS; conditions: 10 µM unless noted
[4] = tested on: SNB-19 CNS; conditions: 10 µM unless noted
[5] = tested on: U251 CNS; conditions: 10 µM unless noted
[6] = tested on: PC-3 prostate; conditions: 10 µM unless noted
[7] = tested on: SK-MEL-5 melanoma; conditions: 10 µM unless noted
[8] = tested on: UACC-62 melanoma; conditions: 10 µM unless noted
[9] = tested on: LOX IMVI melanoma; conditions: 10 µM
[10] = tested on: SK-MEL-28 melanoma; conditions: 10 µM unless noted

SMILES	growth [1]	growth [2]	growth [3]	growth [4]	growth [5]	growth [6]	growth [7]	growth [8]	growth [9]	growth [10]
COC(=O)C[C@](O)(CCCC(C)(C)O)C(=O)O[C@H]1C(OC)=C[C@@]23CCCN2CCc2cc4c(cc2[C@@H]13)OCO4	0.83% (active)	-48.3% (active)	-48.9% (active)	-26.8% (active)	-23.4% (active)	-15.1% (active)	-71.9% (active)	-18.5% (active)	-82.4% (active)	-35.4% (active)
C#CCOc1cc(N(CC)CC)ccc1C(C(=O)NC(C)(C)C)N(C(=O)C1CCc2cc(F)ccc2O1)c1ccccc1F (configuration not stated)	29.8%	45.3%	39.7%	35.1%	17.5%	13.5%	17.3%	30.9%	-61.6% (active)	63.9%
C/C(=N\N=C1/C(=O)Nc2ccccc21)c1ccc2c(c1)Nc1ccccc1S2	48.6%	71.5%	44%	64.5%	60.1%	63.6%	42%	40.5%		75%
C#CCOc1cc(N(CC)CC)ccc1C(C(=O)NC(C)(C)C)N(C(=O)C1CCc2cc(F)ccc2O1)c1ccc(Br)cc1 (configuration not stated)	65.4%	77.3%	98.9%	91.5%	87.2%	38.8%	81%	61%	35.9%	80.2%
CNC(=O)c1cc(Oc2ccc3nc(NC(=O)Nc4cccc(OC(F)(F)F)c4)sc3c2)ccn1	51.1%	25%	6.6% (active)	-46.6% (active)	2.42% (active)	4.97% (active)	53.7%	-4.81% (active)		31.9%
CN(C)CCn1c2ccccc2c2nc3ccc([N+](=O)[O-])cc3nc21	4.65% (active)	-15.6% (active)	47.6%	4.08% (active)	-8.94% (active)	19.9%	-81% (active)	-25.5% (active)		8.67% (active)
CCCCNC(=S)Nc1ccc(OCc2nc3ccccc3[nH]2)cc1	47.9%	50.3%	56%	70%	57.4%	58.2%	78%	38.2%		88.2%
CCOc1ccc(C(=O)NC(=S)Nc2ccc(S(N)(=O)=O)cc2)cc1	111% [100 µM]	98.1% [100 µM]	76.9% [100 µM]	104% [100 µM]	96.7% [100 µM]	92.1% [100 µM]	88.1% [100 µM]	94.8% [100 µM]		107% [100 µM]
COc1cc2c(c(OC)c1OC)C(=O)CC(c1cccc(NC(=O)c3cc(NC(=O)[C@H](CO)NC(=O)OC(C)(C)C)ccc3Cl)c1)O2 (some centres not stated)	35.4%	15.7%	54.8%	45%	25.4%	28.1%	14.3%	40.2%		21%
CC(=O)Nc1ccc(C(=O)NC(=S)Nc2ccc(S(N)(=O)=O)cc2)cc1	106%	92.6%	78.1%	98.4%	94.2%	97.9%	88.3%	86.9%		97%
CC1=C(C(=O)c2ccccc2)C(c2ccc(-n3cncn3)cc2)n2c(nc3ccccc32)N1 (configuration not stated)	83.9%	93.7%	76.4%	74.9%	71.7%	78.7%	89.7%	70.6%		106%
